Activity calls are given as the source filed them. Rule for the calls: active = hit-call score of the fitted dose curve at least 0.9, where 1 is the maximum; inactive = score below 0.9.
How the values were obtained:
[1] = read-out: Transforming growth factor beta 1 (TGFb1), TGFB1 (gene 7040); assay: BSK_KF3CT_TGFb1: BioMAP Diversity Plus: KF3CT Assay for Transforming growth factor beta 1 (TGFb1) Biomarker Activity (AID 2283072); settings: primary human keratinocytes with fibroblasts; actives raise or lower the signal
Procedure, shortened: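 Signal changes in either direction, relative to DMSO, define activity here. TGF-b1 is read by ELISA from a human keratinocyte-fibroblast co-culture 24 h post-dose.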

[2] = read-out: C-C motif chemokine 2 (Homo sapiens) (UniProt P13500); assay: BSK_KF3CT_MCP1: BioMAP Diversity Plus: KF3CT Assay for Monocyte Chemoattractant Protein 1 (MCP1/CCL2) Biomarker Activity (AID 2283073); settings: primary human keratinocytes with fibroblasts; actives raise or lower the signal
Procedure, shortened: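 KF3CT skin co-culture (keratinocytes/foreskin fibroblasts), 24 h post-dose; MCP-1 by ELISA; gain/loss of signal fit bidirectionally vs DMSO baseline.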

[3] = read-out: Matrix Metallopeptidase 9 (MMP9), MMP9 (gene 4318); assay: BSK_KF3CT_MMP9: BioMAP Diversity Plus: KF3CT Assay for Matrix Metallopeptidase 9 (MMP9) Biomarker Activity (AID 2283074); settings: primary human keratinocytes with fibroblasts; actives raise or lower the signal;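 for AC50: MMP9 protein level quantified by ELISA in the co-culture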
Procedure, shortened: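 Human keratinocyte and foreskin fibroblast co-culture exposed to chemicals for 24 h; MMP9 biomarker measured by ELISA, bidirectional fitting relative to DMSO; cytotoxicity tracked by SRB total protein staining in parallel cultures.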

[4] = read-out: urokinase plasminogen activator (uPA), PLAU (gene 5328); assay: BSK_KF3CT_uPA: BioMAP Diversity Plus: KF3CT Assay for urokinase plasminogen activator (uPA) Biomarker Activity (AID 2283075); settings: primary human keratinocytes with fibroblasts; actives raise or lower the signal
Procedure, shortened: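 Primary human keratinocyte/foreskin fibroblast co-culture exposed to chemical; uPA measured by ELISA at 24 h. Bidirectional fit versus DMSO, with parallel SRB total-protein staining for cytotoxicity.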

[5] = read-out: CD40, CD40 (gene 958); assay: BSK_LPS_CD40: BioMAP Diversity Plus: LPS Assay for CD40 Biomarker Activity (AID 2283076); settings: primary human HUVEC with PBMC; actives raise or lower the signal
Procedure, shortened: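 ELISA readout of CD40 in HUVEC/PBMC co-culture (BSK_LPS system), 24 h post-dosing; bidirectional curve fit, DMSO baseline; parallel SRB total-protein staining for cytotoxicity.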

[6] = read-out: E-selectin (Homo sapiens) (UniProt P16581); assay: BSK_LPS_Eselectin: BioMAP Diversity Plus: LPS Assay for Eselectin Biomarker Activity (AID 2283077); settings: primary human HUVEC with PBMC; actives raise or lower the signal
Procedure, shortened: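 ELISA readout of E-selectin, 24 h post-dose, HUVEC + PBMC co-culture (LPS system). Gain or loss of signal vs DMSO baseline, bidirectional fit.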

[7] = read-out: Interleukin-8 (IL8), CXCL8 (gene 3576); assay: BSK_LPS_IL8: BioMAP Diversity Plus: LPS Assay for Interleukin-8 (IL8) Biomarker Activity (AID 2283078); settings: primary human HUVEC with PBMC; actives raise or lower the signal
Procedure, shortened: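 HUVEC + PBMC co-culture, LPS-activated; test chemicals dosed, IL-8 read by ELISA at 24 h. Bidirectional curve fit vs DMSO baseline (gain or loss of signal).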

[8] = BSK_LPS_SRB: Viability Assessment in the BioMAP Diversity Plus: LPS Assay (AID 2283079); settings: primary human HUVEC with PBMC;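 note: total protein by sulforhodamine B absorbance as a cytotoxicity measure; measured one day after compound addition; fitted in both directions against DMSO so loss or gain of signal counts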
Procedure, shortened: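 HUVEC + PBMC co-culture, LPS-stimulated; compound 24 h. 10% TCA fix, 0.1% SRB stain, A560. Bidirectional fit vs DMSO.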

[9] = read-out: Interleukin-1 alpha (IL1a), IL1A (gene 3552); assay: BSK_LPS_IL1a: BioMAP Diversity Plus: LPS Assay for Interleukin-1 alpha (IL1a) Biomarker Activity (AID 2283080); settings: primary human HUVEC with PBMC; actives raise or lower the signal
Procedure, shortened: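 HUVEC/PBMC co-culture, LPS system; 24 h after dosing; IL-1a by ELISA; gain or loss of signal fitted bidirectionally vs DMSO baseline.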

[10] = read-out: Monocyte Chemoattractant Protein-1 (MCP1), CCL2 (gene 6347); assay: BSK_LPS_MCP1: BioMAP Diversity Plus: LPS Assay for Monocyte Chemoattractant Protein-1 (MCP1) Biomarker Activity (AID 2283081); settings: primary human HUVEC with PBMC; actives raise or lower the signal;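 for AC50: secreted MCP-1 protein quantified by ELISA in culture supernatant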
Procedure, shortened: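 ELISA read-out of MCP-1 after 24 h chemical dosing of a human umbilical vein endothelial cell/peripheral blood mononuclear cell co-culture stimulated with LPS. Gain or loss of signal fitted relative to DMSO controls.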

[11] = BSK_LPS_PGE2: BioMAP Diversity Plus: LPS Assay for Prostaglandin E2 (PGE2) Biomarker Activity (AID 2283082); settings: primary human HUVEC with PBMC; actives raise or lower the signal
Procedure, shortened: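 Endpoint derived from bidirectional curve fitting versus DMSO of ELISA-measured PGE2 in LPS-stimulated human primary vascular co-culture (HUVEC with PBMC) harvested at 24 h.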

[12] = read-out: Macrophage colony-stimulating factor (MCSF), CSF1 (gene 1435); assay: BSK_LPS_MCSF: BioMAP Diversity Plus: LPS Assay for Macrophage colony-stimulating factor (MCSF) Biomarker Activity (AID 2283083); settings: primary human HUVEC with PBMC; actives raise or lower the signal
Procedure, shortened: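 HUVEC + PBMC co-culture (human primary), 24 h post-dose; M-CSF by ELISA; gain/loss of signal fitted bidirectionally vs DMSO baseline.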

[13] = read-out: Tumor necrosis factor (Homo sapiens) (UniProt P01375); assay: BSK_LPS_TNFa: BioMAP Diversity Plus: LPS Assay for Tumour Necrosis Factor alpha (TNFa) Biomarker Activity (AID 2283085); settings: primary human HUVEC with PBMC; actives raise or lower the signal
Procedure, shortened: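 Primary human vascular co-culture of HUVEC and PBMC; TNFa ELISA 24 h after treatment, analysed as increase or decrease relative to DMSO control.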

[14] = read-out: Vascular cell adhesion molecule 1 (VCAM1), VCAM1 (gene 7412); assay: BSK_LPS_VCAM1: BioMAP Diversity Plus: LPS Assay for Vascular cell adhesion molecule 1 (VCAM1) Biomarker Activity (AID 2283086); settings: primary human HUVEC with PBMC; actives raise or lower the signal
Procedure, shortened: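 Primary human vascular co-culture (umbilical vein endothelium plus PBMC) stimulated with LPS received chemical; 24 h later VCAM-1 was read by ELISA. Overt cytotoxicity was assessed by sulforhodamine B staining of parallel cultures at the same time point.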

[15] = read-out: CD38, CD38 (gene 952); assay: BSK_SAg_CD38: BioMAP Diversity Plus: SAg Assay for CD38 Biomarker Activity (AID 2283087); settings: primary human HUVEC with PBMC; actives raise or lower the signal
Procedure, shortened: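 Fluorescence ELISA of cell-surface CD38 served as the read-out, with either increase or decrease fitted against DMSO controls. Cells were a human umbilical vein endothelium plus PBMC co-culture under SEB/TSST-1 stimulation, measured 24 h after dosing.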

[16] = read-out: CD40, CD40 (gene 958); assay: BSK_SAg_CD40: BioMAP Diversity Plus: SAg Assay for CD40 Biomarker Activity (AID 2283088); settings: primary human HUVEC with PBMC; actives raise or lower the signal
Procedure, shortened: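 HUVEC/PBMC co-culture, 24 h post-dose; CD40 by ELISA, fluorescence intensity; bidirectional fit vs DMSO negative control.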

[17] = read-out: CD69, CD69 (gene 969); assay: BSK_SAg_CD69: BioMAP Diversity Plus: SAg Assay for CD69 Biomarker Activity (AID 2283089); settings: primary human HUVEC with PBMC; actives raise or lower the signal;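 for AC50: cell surface CD69 protein quantified by ELISA with fluorescence detection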
Procedure, shortened: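 Endothelial/PBMC co-culture; chemical added; 24 h incubation; CD69 ELISA with fluorescence detection; bidirectional fit vs DMSO.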

[18] = read-out: Monocyte Chemoattractant Protein-1 (MCP1), CCL2 (gene 6347); assay: BSK_SAg_MCP1: BioMAP Diversity Plus: SAg Assay for Monocyte Chemoattractant Protein-1 (MCP1) Biomarker Activity (AID 2283090); settings: primary human HUVEC with PBMC; actives raise or lower the signal
Procedure, shortened: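 MCP-1 levels in the endothelial–PBMC SAg co-culture were quantified by ELISA at 24 h post-dosing; both increases and decreases versus DMSO scored. Cytotoxicity monitored by SRB total protein in parallel cultures.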

[19] = read-out: E-selectin (Homo sapiens) (UniProt P16581); assay: BSK_SAg_Eselectin: BioMAP Diversity Plus: SAg Assay for Eselectin Biomarker Activity (AID 2283091); settings: primary human HUVEC with PBMC; actives raise or lower the signal
Procedure, shortened: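 E-selectin ELISA readout at 24 h post-dosing in human umbilical vein endothelial cell/PBMC co-culture; gain or loss of signal fitted relative to DMSO baseline.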

Measured: AC50

Sequence of E-selectin (Homo sapiens) (P16581 whole entry, looked up): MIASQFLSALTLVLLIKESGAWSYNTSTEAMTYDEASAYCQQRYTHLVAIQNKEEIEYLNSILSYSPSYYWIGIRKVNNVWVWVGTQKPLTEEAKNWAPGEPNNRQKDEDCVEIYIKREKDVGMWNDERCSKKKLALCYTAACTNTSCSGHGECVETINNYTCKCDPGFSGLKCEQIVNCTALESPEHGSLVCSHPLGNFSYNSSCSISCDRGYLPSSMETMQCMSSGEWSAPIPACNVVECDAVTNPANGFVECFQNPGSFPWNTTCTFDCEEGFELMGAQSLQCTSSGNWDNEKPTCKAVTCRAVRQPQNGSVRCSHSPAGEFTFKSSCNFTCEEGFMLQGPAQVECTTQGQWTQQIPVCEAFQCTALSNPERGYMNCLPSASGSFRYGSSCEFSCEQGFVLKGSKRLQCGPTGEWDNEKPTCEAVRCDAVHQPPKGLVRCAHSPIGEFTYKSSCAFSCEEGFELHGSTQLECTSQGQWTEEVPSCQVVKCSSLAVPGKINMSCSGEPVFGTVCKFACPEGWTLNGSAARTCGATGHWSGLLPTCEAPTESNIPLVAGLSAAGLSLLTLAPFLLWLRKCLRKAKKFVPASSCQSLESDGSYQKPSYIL
Sequence of Tumor necrosis factor (Homo sapiens) (P01375 whole entry, looked up): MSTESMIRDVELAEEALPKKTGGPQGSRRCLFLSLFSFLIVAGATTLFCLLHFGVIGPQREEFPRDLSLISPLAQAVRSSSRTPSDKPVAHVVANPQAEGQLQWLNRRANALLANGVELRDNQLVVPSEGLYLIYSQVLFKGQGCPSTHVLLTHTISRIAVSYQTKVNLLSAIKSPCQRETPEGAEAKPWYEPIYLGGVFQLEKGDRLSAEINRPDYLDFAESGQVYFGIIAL

O=S(=O)(C(Cl)(Cl)Cl)C(Cl)(Cl)Cl
active: [2] 2.37 µM | [3] 2.22 µM | [4] 3.52 µM | [5] 1.51 µM | [6] 2.4 µM | [7] 2.88 µM | [8] 5.31 µM | [9] 1.6 µM | [10] 4.15 µM | [12] 1.83 µM | [14] 2.28 µM | [15] 2.64 µM | [16] 2.74 µM | [17] 3.57 µM | [18] 4.17 µM | [19] 3.13 µM
inactive: [1] | [11] | [13]

CCCCOC(=O)COC(=O)c1ccccc1C(=O)OCCCC
not listed: [1]
inactive: all other assays above

COCC(=O)N(c1c(C)cccc1C)[C@H](C)C(=O)OC
inactive: all assays above

CCOP(=S)(OCC)SCS(=O)(=O)C(C)(C)C
inactive: all assays above

O=S(=O)(c1ccc(Cl)cc1)c1cc(Cl)c(Cl)cc1Cl
active: [1] 5.16 µM | [3] 0.58 µM | [15] 3.97 µM
inactive: all other assays above

Nc1ccc(N)cc1
inactive: all assays above

N#Cc1cccnc1
inactive: all assays above

Oc1c(Br)cc(Br)cc1Br
active: [3] 28.2 µM | [5] 13.9 µM | [15] 30.3 µM | [16] 20 µM | [17] 35 µM | [19] 20 µM
inactive: all other assays above
